According to PubChem BioAssay AID720514 (Broad Institute, 2013):
Screen size: about 2,100 compounds; about 300 (14%) were called active. Not shown: some 2% with an inconclusive outcome.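 How the source made its calls: active means every replicate test run called active, with the signal falling and half-maximal concentration within twice the top valid dose; inconclusive means the replicate test runs disagree in their calls; inactive means every test run inactive, including effects in the opposite direction.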 These entries were drawn from the full list. Entries with a potency or affinity are not part of this list.

experiment: inhibitors of PGC1a acetylation in cells, dose response, cell-based, cherry-picked samples (AID 720514); conditions: U2OS PGC1a acetylation, AlphaLISA, overnight; series mostly up to 19.5 µM; activity change, negative = inhibition: at the top concentration;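 further: 0% = neutral control wells and -100% = positive control wells; actives lower the acetylation signal so they count as inhibitors of PGC1a acetylation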

Activity change, negative = inhibition, inactive:
Cc1ccccc1NC(=O)c1nc(S(C)(=O)=O)ncc1Cl 46.6% [at 10 µM]
Cc1ccc(Cl)cc1NC(=O)Cn1nc(-c2cccs2)ccc1=O 77%
C[C@@H]1CN([C@H](C)CO)C(=O)c2c(c3ccccc3n2C)-c2ccccc2CO[C@@H]1CN(C)C(=O)Nc1ccc2c(c1)OCO2 102%
CC(Oc1ccc(Cl)cc1Cl)c1nc(-c2ccc(NC(=O)c3cccnc3)cc2)no1 (stereo not given) 232% [at 5 µM]
Cc1ccc(-c2nn(C)c(=O)c3ccccc23)cc1S(=O)(=O)NCCN(C)C 32%
O=C(C[C@H]1CC[C@H](NC(=O)NC2CCCCC2)[C@H](CO)O1)NCc1ccc(Cl)cc1 39.8%
CCCCSc1ccc(NC(=O)c2cccnc2)cc1 221%
CCn1c(SCC(N)=O)nnc1C(C)C 47.9%
O=C1NC(=Nc2ccccc2Cl)S/C1=C\c1cccc([N+](=O)[O-])c1O 47.6%
CC1(Cc2ccc(Cl)s2)C(=O)Nc2c(Cl)ccc(Cl)c21 (stereo not given) 39.8%
O=C(NCc1ccccc1)N1CCC(n2cnc3cc(F)ccc32)CC1 143%
COc1ccc(C(=O)NN(C)c2nc(-c3ccccc3)cc(C)c2S(C)(=O)=O)cc1 45.8%
O=C(NCc1ccccc1)c1ccc(NC(=O)C2CC2)cc1 68.6%
CSc1nn(-c2ccc(C(=O)OC(C(=O)NC(N)=O)C(C)C)cc2)c(=S)s1 (stereo not given) 60.7%
CC(=O)Nc1ccc(NC(=O)CN(c2cc(Cl)ccc2Cl)S(C)(=O)=O)cc1 264%
Cc1nc(N2CCN(S(=O)(=O)c3ccc(F)cc3)CC2)c2c(-c3cccs3)csc2n1 57.9%
Cc1ccc(S(=O)(=O)NC(CC(C)C)C(=O)N2CCCCCCC2)cc1 (stereo not given) 129%
O=[N+]([O-])c1ccc(S(=O)(=O)c2cccc(C(F)(F)F)c2)nc1 88.2% [at 10 µM]
Nc1ccccc1Oc1ncc(C(F)(F)F)cc1Cl 66.8% [at 10 µM]
CCOC(=O)c1sc2nc(C)nc(NCc3ccccc3OC)c2c1C 33.3%
CCO[C@H]1OC(C(=O)Nc2ccccc2)=C[C@@H](c2csc3ccccc23)[C@@H]1CCCO 53.7%
O=C(NCCCN1CCOCC1)c1ccccc1N1C(=O)[C@@H]2Cc3c([nH]c4ccccc34)C(c3ccccc3)N2C1=O (stereo not given in full) 76.8% [at 10 µM]
O=C(Cc1ccccn1)NCC[C@@H]1CC[C@@H](NC(=O)Nc2ccc(C(F)(F)F)cc2)[C@@H](CO)O1 -20.7%
O=C(Cc1ccccn1)NCC[C@@H]1CC[C@H](NC(=O)Nc2ccc(C(F)(F)F)cc2)[C@@H](CO)O1 3.56%
Cc1cccc2sc(N3CCN(C(=O)c4cccs4)CC3)nc12 45.5%
